PP5 inh: inhibitors of human protein phosphatase 5 (PP5) | P53041 | hit rate 0.18% among 320,000 | purified PP5c, OMFP substrate fluorescence | inhibition, % at 6.7 µM;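 active = inhibition above the campaign's mean inhibition across all tested compounds plus 3 SD, cut at about 9.5% in these data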;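 also: 0% = DMSO only and 100% = 100 µM cantharidin control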
Target sequence (P53041 whole entry, looked up): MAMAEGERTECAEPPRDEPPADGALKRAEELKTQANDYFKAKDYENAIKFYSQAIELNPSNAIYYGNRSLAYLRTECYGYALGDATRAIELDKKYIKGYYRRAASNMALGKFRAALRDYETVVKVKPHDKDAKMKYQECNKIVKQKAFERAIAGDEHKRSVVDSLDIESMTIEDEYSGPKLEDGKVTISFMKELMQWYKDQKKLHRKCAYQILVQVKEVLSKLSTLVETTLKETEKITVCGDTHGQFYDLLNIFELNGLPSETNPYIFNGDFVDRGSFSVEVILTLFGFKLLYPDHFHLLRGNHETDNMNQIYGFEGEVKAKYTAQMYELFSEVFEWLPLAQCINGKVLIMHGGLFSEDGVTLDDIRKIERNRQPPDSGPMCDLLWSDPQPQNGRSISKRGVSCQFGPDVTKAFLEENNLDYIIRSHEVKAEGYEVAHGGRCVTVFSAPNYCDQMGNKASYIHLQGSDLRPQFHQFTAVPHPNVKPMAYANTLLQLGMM
PAFAH1B2 FP inh: PAFAH1B2 (human) inhibition; P68402; recombinant PAFAH1B2, FP-rhodamine activity probe, fluorescence polarization; inhibition, % at 3.39 µM; hit rate 1.2% among 340,000;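 active = inhibition above the mean of all tested compounds plus 3 SD, cut at about 24% in these data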;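 also: 0% = enzyme with DMSO and 100% = wells lacking PAFAH1B2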
pPAFAH FP inh: inhibitors of human plasma PAF acetylhydrolase (pPAFAH); recombinant pPAFAH, FP-rhodamine probe fluorescence polarization; hit rate 1.5% among 330,000; inhibition, % at 3.39 µM; AID 463082; Q13093;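 active = inhibition above the mean inhibition across the screen plus 3 SD, cut at about 25% in these data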;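 also: inhibitors block binding of the rhodamine activity-based probe so polarization drops; 0% = enzyme with DMSO and 100% = wells lacking pPAFAH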
PAFAH1B3 inh: inhibitors of human PAFAH1B3; Q15102; recombinant PAFAH1B3, FP-rhodamine probe, fluorescence polarization; inhibition, % at 3.39 µM; hit rate 0.28% among 340,000; AID 492972;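 active = inhibition above the screen-wide average of all tested compounds plus 3 SD, cut at about 25% in these data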;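 also: 0% = enzyme with DMSO only and 100% = wells lacking PAFAH1B3 protein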
PAFAH2 inh: PAFAH2 (human) inhibition. recombinant PAFAH2, FP-rhodamine activity probe, fluorescence polarization. inhibition, % at 3.39 µM. Q99487. AID 492956. hit rate 0.99% among 340,000;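 active = inhibition above the mean over all tested compounds plus 3 SD, cut at about 30% in these data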;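 also: inhibitors block probe labeling of enzyme so polarization drops; 0% = enzyme with DMSO and 100% = wells lacking PAFAH2 protein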
Fh CTSL1 inh: cathepsin L1 inhibition, PFM18AAP counter-screen; inhibition, % at 5.96 µM; hit rate 0.49% among 300,000; recombinant F. hepatica cathepsin L1, Z-Leu-Arg-MCA fluorescence;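 active = inhibition above the mean of all tested compounds plus 3 SD, set per screening campaign, cut at about 17% in these data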;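 also: 0% = plate median of test compound wells and 100% = 1 µM Z-Phe-Ala-diazomethylketone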
* marks the source's active call; other numbers are inactive results; . = no result shown. An excerpt weighted towards active compounds, which were near 3% of everything screened.

SMILES	PP5 inh	PAFAH1B2 FP inh	pPAFAH FP inh	PAFAH1B3 inh	PAFAH2 inh	Fh CTSL1 inh
CSCC[C@H](Nc1ncnc2sc(C)c(C)c12)C(=O)O	0	3	2	5	-9	19*
CSCCC(NS(=O)(=O)c1cccc(C(F)(F)F)c1)C(=O)Nc1ccccc1N1CCCC1 (configuration not stated)	2	26*	10	3	6	2
CC(=O)c1ccc(Nc2nc3ccccc3nc2NS(=O)(=O)c2cccs2)cc1	2	1	27*	5	18	-1
O=[N+]([O-])c1cc(Cc2ccccc2)cc(C=Nc2ccc(N3CCOCC3)cc2)c1O	1	25*	34*	8	5	6
O=C(O/N=C/c1ccc(Cl)cc1)C1CCCCC1	2	94*	5	12	77*	2
Cc1nn(C)c(C)c1NC(=O)Nc1ccc(Cl)c(Cl)c1	-2	-1	-9	-3	-5	20*
CCOc1ccccc1CNC(=O)c1ccc(NC(=O)C2=CSCCO2)cc1	0	5	6	-1	-3	-2
O=C1c2cccc3c(O)ccc(c23)C(=O)N1c1ccc(Cl)cc1	-10	17	28*	27*	42*	-5
O=C(NCC1CCCO1)C(c1ccncc1)N(Cc1cccs1)C(=O)Cn1nnc(-c2ccc(F)cc2)n1 (configuration not stated)	-2	5	1	5	5	-2
COc1cccc(OCC(O)CN2CCC(CN3C(=O)c4cccc5cccc(c45)C3=O)CC2)c1 (configuration not stated)	8	-1	-3	-1	-2	33*
Cn1c(NC(=O)c2ccco2)c(-c2ccccc2)c(=O)c2ccccc21	-1	4	6	1	1	0
CC(O)(CC(=O)CC(=O)c1ccccc1)c1ccccc1 (configuration not stated)	.	-2	.	1	6	.
CC(=O)n1cc([C@H]2C=C(C(N)=O)O[C@@H](OCc3ccc(CO)cc3)C2)c2ccccc21	4	3	2	8	0	1
CCCCC(=O)NC(=S)NNS(=O)(=O)c1ccccc1	0	1	-4	8	-6	2
O=C(NCc1ccccn1)C(=O)Nc1cccc2ccccc12	1	7	0	1	1	2
Cc1ccc(C(=O)CSC2=C(C#N)C(c3ccco3)CC(=O)N2)c(C)c1 (configuration not stated)	1	8	28*	15	11	0
COc1ccc(N(CC2CO2)S(=O)(=O)c2ccc(C)cc2)cc1 (configuration not stated)	1	8	-4	-4	-5	-2
COc1ccc(C(=O)N2CCCN(C)CC2)cc1S(=O)(=O)N(C)Cc1ccccc1	-3	-3	3	0	-1	.
Cc1nc(NS(=O)(=O)c2ccccc2)sc1NC(=O)Nc1ccc(Cl)cc1	3	4	34*	8	5	-3
O=C(/C=C/c1ccc(Cl)cc1Cl)OCC(=O)N1CCCC1	2	2	8	-4	2	.
CC(C)N(C(=S)NCc1ccccc1)c1ccccc1	1	29*	-5	7	4	0
COc1ccccc1NC(=O)CSc1nnnn1-c1ccc(F)cc1	0	6	-4	11	-5	-1
Cc1ccc(S(=O)(=O)Cc2cc(F)c([N+](=O)[O-])cc2[N+](=O)[O-])cc1	-5	15	2	3	6	-3
Cc1csc(NC(=O)c2cc(-c3ccco3)nc3ccccc23)n1	3	-3	25*	-1	-2	0
N#CC1(NC(=O)CSc2nnc(-c3ccccc3F)o2)CCCCC1	0	3	3	4	1	2
SMILES	PP5 inh	PAFAH1B2 FP inh	pPAFAH FP inh	PAFAH1B3 inh	PAFAH2 inh	Fh CTSL1 inh
O=C1Nc2ccccc2C(O)(C(=O)NCc2ccco2)N1c1ccc(Cl)c(Cl)c1 (configuration not stated)	-8	5	6	8	4	66*
COc1ccc(/C(N)=N/OC(=O)Cc2cccs2)cc1OC	1	-3	14	9	-1	-6
COc1ccc(S(=O)(=O)N2CCC(C(=O)Oc3ccc(C)cc3)CC2)cc1OC	2	-1	2	-2	0	2
CCCc1cc(=O)[nH]c(SCc2ccc(F)cc2)n1	0	11	31*	6	2	1
CC(C)(C)C1CCC2(CC1)C(C#N)=C(SCC(=O)Nc1ccccc1)NC(=O)C2C#N (configuration not stated)	7	57*	9	8	5	5
COCc1n[nH]c(=S)n1-c1ccccc1	2	-8	-2	1	-1	1
O=C(COC(=O)/C=C/c1ccc(Cl)c(Cl)c1)NC1CC1	.	9	6	7	17	.
C=CCC(CC=C)(NC(=O)c1ccccc1C)c1ccccc1	0	25*	-4	4	6	1
Cc1ccc(S(=O)(=O)Nc2nc3ccccc3nc2NCc2ccco2)cc1	1	30*	15	26*	34*	-1
COc1cc(/C=C/C(=O)OCC(=O)NC(=O)NC2CCCC2)ccc1OCC#N	.	4	.	3	13	.
CN(C(=O)COc1cc(=O)n(C)c2ccccc12)c1cccc(Cl)c1	-1	2	28*	6	5	0
Cn1c(C(=O)N2CCC(C(=O)NCc3ccccc3)CC2)cc2sccc21	2	4	4	0	8	-4
CC(C)c1ccc([N+](=O)[O-])cc1S(=O)(=O)N1CCN(C)CC1	1	7	6	-1	-8	-2
Cc1ccc(N2C(=O)C(Cl)=C(N3CCN(C)CC3)C2=O)c(C)c1	0	-3	-4	-1	3	27*
CCOC(=O)C1=C(N)OC(CCl)=C(C#N)C1c1ccsc1 (configuration not stated)	-1	4	-5	16	-1	60*
CN(C)S(=O)(=O)c1ccc(C(=O)Nc2ccccc2C(=O)NCCCN2CCOCC2)cc1	0	2	1	2	9	.
O=[N+]([O-])c1ccc2c(c1)C(N1CCOCC1)/C(=C/COc1ccc(Cl)cc1Cl)O2 (configuration not stated)	2	24*	7	0	9	4
c1ccc(Nc2c(-c3ccco3)nc3ccccn23)cc1	2	2	1	-1	-4	1
N#Cc1ccccc1S(=O)(=O)N1CCC(C(=O)NCc2ccccc2CN2CCCC2)CC1	-3	1	2	-2	5	.
COc1ccc(-c2csc(NC(=O)C3CC(=O)N(c4ccc5c(c4)OCCO5)C3)n2)cc1 (configuration not stated)	0	-2	25*	2	-13	10
C/C=C\C=C/C(=O)Nc1cccc(C2=NOC3(C2)C[C@@H](C(N)=O)N(C(=O)[C@H]2CCC(=O)N2)C3)c1 (some centres not stated)	1	-8	4	-18	-7	20*
